Most compounds without a hit are left out; they make up all but 4.7% or so of the library.
TRHR ag: agonists of human TRH receptor; P34981; TRHR cells, calcium flux fluo-8, FDSS agonist mode; activation, % at 2 µM; 0.18% of 360,000 active; AID 493084; further: 0% is about no effect
Target sequence (P34981 whole entry, looked up): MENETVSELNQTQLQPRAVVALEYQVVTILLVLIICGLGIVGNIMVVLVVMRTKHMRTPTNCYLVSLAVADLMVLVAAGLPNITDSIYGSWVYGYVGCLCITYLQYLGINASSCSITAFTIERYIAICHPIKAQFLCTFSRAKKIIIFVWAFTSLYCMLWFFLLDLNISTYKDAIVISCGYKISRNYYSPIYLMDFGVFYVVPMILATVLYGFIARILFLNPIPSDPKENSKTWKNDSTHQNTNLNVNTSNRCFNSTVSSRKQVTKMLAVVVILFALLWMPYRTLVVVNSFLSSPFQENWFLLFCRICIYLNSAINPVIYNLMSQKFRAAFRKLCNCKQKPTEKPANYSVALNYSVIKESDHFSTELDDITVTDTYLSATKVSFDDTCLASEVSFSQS
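TRHR-expressing cells loaded with fluo-8 calcium dye; 23 nL library compound pin-transferred, kinetic FDSS fluorescence (Ex 480/Em 530) recorded about 180 s for agonist-induced calcium release, before a 10 nM TRH EC20 addition for potentiator mode.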
D1 antagonist: blocks dopamine activation of the human D1 receptor; activity change, negative = inhibition, % at 10 µM; P21728; 3.2% of 360,000 active; HEK293 TREx D1 cells, calcium flux, dopamine EC80; hits give low values; in the data active means activity change below about -30%; further: on the % scale 0 is the no-effect control and ±100 the full control effect
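Cells carrying a force-coupled, tetracycline-inducible human D1 receptor report calcium flux. Each well gets a 10 s baseline, compound with 180 s monitoring, then an EC80 dopamine stimulus with a second 180 s kinetic read.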
TRHR enhancer: TRH receptor (human) allosteric enhancement; TRHR cells, fluo-8 calcium fluorescence, EC20 TRH enhancement; enhancement, % at 2 µM; 0.66% of 360,000 active; in the data active means enhancement above about 30%; further: 0% is about no effect
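Enhancer read-out: after compound pinning and an initial kinetic agonist-mode read, an EC20 of TRH (10 nM final) was injected and fluo-8 calcium signal (Ex 480/Em 530) followed at 1 s/cycle for 100 cycles in TRHR-expressing cells.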
D1 PAM: human D1 dopamine receptor positive modulation; AID 504651; potentiation, % at 10 µM; 0.036% of 360,000 active; P21728; HEK293 TREx D1 cells, calcium flux, dopamine EC20 potentiation; in the data active means potentiation above about 30%; further: 0% is about no effect
D1 ag: activates the human D1 dopamine receptor | HEK293 T-REx D1 cells, calcium flux, agonist mode | activation, % at 2 µM | 1% of 360,000 active | AID 504660; further: 0% is about no effect
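Inducible HEK293 T-REx D1 cells, force-coupled to calcium signalling, were plated at 4000 cells/well with tetracycline and held overnight at 30 C. After no-wash calcium dye loading, compound-evoked calcium rise over 180 s flagged agonists.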
* hit, by the source's call; . = no result shown; ! = repeats disagree. Unless noted, no stated cut-off is given here; in the data, active means activation above about 30%; inactive means the rest.

SMILES	TRHR ag	D1 antagonist	TRHR enhancer	D1 PAM	D1 ag
CCC(=O)N1CCCC(C(=O)c2ccc(-c3ccccc3)cc2)C1 (stereo not given)	-0.4	-30.3*	0.5	-6.0	4.8
Cc1ccc2nc(Nc3ccc(Br)cc3)nc(-c3ccccc3)c2c1	0.2	-1.9	1.9	0.8	1.4
Cc1ccc(S(=O)(=O)Nc2nccs2)cc1[N+](=O)[O-]	0.7	-8.8	24.8	3.7	1.8
COc1ccc(OCc2cccc(C(=O)Nc3ccc(CN4CCCCC4)cc3)c2)cc1	2.6	-20.3	-1.7	-11.1	47.5*
CCN(CC)CCNC(=O)c1cc2c(-c3ccc(Cl)cc3)nn(C)c2s1	1.5	7.8	6.2	-0.3	6.1
Cc1cc(Br)ccc1NC(=O)CN(C)C(=O)CCSc1ccc(F)cc1	-0.3	-35.1*	2.4	-9.4	14.0
Cc1cccc(NC(=O)CN2C(=O)N/C(=C/c3ccc(C)s3)C2=O)c1	13.8	-7.5	10.4	-4.6	52.7*
CCC(C(=O)NCCc1ccc(Cl)cc1)n1ccc2cc(S(=O)(=O)N3CCCCC3)ccc21 (stereo not given)	0.9	-4.5	5.8	2.1	6.0
O=C1C=C(c2ccccc2)C(=O)N1Nc1ccccc1	3.8	-9.8	32.7*	-7.9	4.1
O=C(N/N=C/c1ccc(O)cc1)c1ccc(NC(=O)c2ccccc2Br)cc1	0.7	-46.6*	-2.5	-7.8	1.7
O=C(Cc1ccc(Cl)cc1)NC(=S)Nc1ccccc1N1CCOCC1	3.0	-33.8*	3.6	11.5	34.1*
CCOc1ccc(C2C(C(=O)Nc3ccccc3C)=C(C)Nc3nnnn32)cc1 (stereo not given)	-0.7	11.4	-5.9	-1.0	-1.3
COc1ccc(-c2nc3ccccc3nc2-c2ccccc2)cc1	-0.1	4.0	9.3	-3.0	3.2
CC(=O)Nc1ccc(N2C(=O)c3cccc4c(O)ccc(c34)C2=O)cc1	199.4*	1.6	34.5*	11.6	283.3*
CCn1c(SCC(=O)N(C)CC(=O)Nc2cccc(OC)c2)nnc1-c1ccco1	0.0	1.7	26.6	0.3	4.1
O=C(NCCc1csc(-c2cccnc2)n1)c1cccc(C(F)(F)F)c1	-0.9	-4.2	-1.5	-2.5	6.3
Cc1ccc(S(=O)(=O)NNC(=O)C2Cc3c(ccc4ccccc34)O2)cc1 (stereo not given)	0.0	-23.1	-4.0	-3.5	32.6*
COc1ccc(CCNC(=O)CCC(=O)N2CC(C)Oc3ccc(Cl)cc32)cc1OC (stereo not given)	-0.7	-57.6*	1.3	-7.9	-0.7
Cc1ccc(S(=O)(=O)n2ccc(OC(=O)c3cccs3)n2)cc1	0.1	-26.0	-5.5	-4.4	30.2*
COC(=O)c1cc(NC(=O)CCc2c(C)nc3cc(-c4ccccc4)nn3c2C)cc(C(=O)OC)c1	-0.1	-1.5	40.2*	-4.0	1.0
CCOC(=O)C1CCCN(C(=O)c2ccc3c(c2)N(Cc2ccc(Cl)cc2)C(=O)c2ccccc2S3=O)C1 (stereo not given)	0.1	1.4	-5.6	1.5	2.3
CCc1nc(SCC(=O)Nc2ccccc2C(=O)OC)n[nH]1	0.3	-5.8	4.1	3.6	-0.5
Cc1cc(C)cc(C(=O)OCC(=O)Nc2cccc(S(=O)(=O)NC3=NCCCCC3)c2)c1	0.6	-45.5*	4.4	-5.3	3.3
O=C(c1cccc(Cl)c1)C1CCCN(S(=O)(=O)c2ccccc2)C1 (stereo not given)	-1.1	-53.7*	-0.6	-2.9	-0.3
COc1ccc(COC(=O)C2CCN(S(=O)(=O)c3ccc(F)cc3)CC2)cc1	2.0	-34.6*	-5.4	-1.8	37.3*
SMILES	TRHR ag	D1 antagonist	TRHR enhancer	D1 PAM	D1 ag
COc1ccc(NC(=O)CN2CCN(c3nc(-c4cccc(OC)c4)cs3)CC2)cc1	-0.1	-36.5*	2.9	-26.4	1.9
CCN(CC(=O)NC1CCS(=O)(=O)C1)c1ccc([N+](=O)[O-])cc1C#N (stereo not given)	0.2	-30.6*	5.0	-3.5	1.7
COc1cccc(CNC(=O)c2cc3oc4ccccc4c3n2C)c1OC	1.1	-31.9*	12.6	-9.7	2.9
CCCCCNC(=O)C1CCC(Cn2c(=O)c3sccc3n(CC)c2=O)CC1 (stereo not given)	-0.5	-18.9	-3.6	-6.2	0.0
COc1ccc(N2CCN(CC(=O)Nc3nc(C)cs3)CC2)cc1	1.9	-40.5*	6.2	-1.1	1.7
COc1ccc(C(CCNCc2ccc(N(C)C)cc2)c2ccccc2)cc1 (stereo not given)	1.3	4.2	5.6	-0.5	28.5
O=C(Cn1ncc2c3ccccc3n(Cc3cccc(Cl)c3)c2c1=O)N1CCCCCC1	0.7	2.1	-4.8	2.3	14.2
O=C(NCc1ccc(Cl)cc1)c1cccc(S(=O)(=O)N2CCCC2)c1	-0.9	-39.8*	3.6	-1.3	-0.3
Cc1ccc(N2C(=O)c3ccc(C(=O)Nc4cccnc4)cc3C2=O)c(C)c1	-0.2	-0.4	9.5	-2.6	-0.2
CCOC(=O)N1CCN(C(=O)c2cccc(NC(=O)c3ccco3)c2)CC1	0.9	-63.1*	-2.5	-6.8	2.8
Cc1ccc(-c2nc3ccsc3c(=O)o2)cc1	0.3	-87.1*	12.7	-0.3	-0.8
COCCOc1ccc(C(F)(F)F)cc1NC(=O)COC(=O)c1cc[n+]([O-])cc1	0.2	-17.3	12.6	-4.0	6.0
COc1ccc(Cl)cc1NC(=O)CSc1cn(CC(=O)N2CCCCC2)c2ccccc12	0.6	-10.9	-4.6	0.1	3.9
COC(=O)c1ccc(NC(=O)CC2C(=O)N(c3ccccc3)C(=O)N2Cc2ccco2)cc1 (stereo not given)	0.1	4.8	18.5	-8.1	0.8
N#C/C(=N\Nc1cccc(Cl)c1)C(=O)c1ccccc1	2.7	-15.7	5.4	-4.2	16.5
COc1cccc(CNC(=O)c2oc3c(c2C)-c2nn(Cc4cccc(Cl)c4)cc2CC3)c1OC	-0.2	-0.3	11.4	2.2	-0.9
CCCc1cc(NCCCN(C)C)n2c(nc3ccccc32)c1C#N	0.2	-38.0*	-4.3	-7.0	0.8
Nc1c(C(=O)Nc2cccc(Cl)c2)sc2nc3c(cc12)CN(Cc1ccccc1)CC3	0.5	-1.5	33.3*	3.2	3.2
O=C(Nc1ccc(-c2cn3cccnc3n2)cc1)c1ccccc1F	-0.3	5.4	-4.8	-6.0	-0.4
CCCCCC(O)(CCN1CCCCC1)c1ccc(OCC)cc1 (stereo not given)	-0.2	-1.9	6.2	-0.6	35.4*
Cc1cc(C(=O)N2CCCC(N3CCN(c4cccc(Cl)c4)CC3)C2)n(C)n1 (stereo not given)	0.0	14.8	-0.2	-4.1	6.1
Cc1ccnn1CC(=O)N/N=C/c1ccc2c(c1)OCO2	-0.7	-47.4*	0.6	-3.6	2.7

Screens (PubChem BioAssay)
